Among the data in PubChem BioAssay (EPA / NIEHS) are outcome and AC50 values, retold here.

Inconclusive results are not listed. Activity calls are given as the source filed them. How the source made its calls, unless noted: active means hit-call score of the fitted dose curve at least 0.9, where 1 is the maximum; inactive means score below 0.9.

The nature of test [1]: ATG_TGFb_CIS: Attagene CIS-FACTORIAL HepG2 Assay for human Transforming Growth Factor (TGF) (AID 2282967). The settings on record: HepG2 Attagene CIS TGFb reporter, mRNA transcription; actives raise or lower the signal. The method, boiled down: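 Transient MRTU transfection of HepG2 (FuGene 6). Dose 24 h. TriZol RNA, oligo(dT) RT, PCR, 6-FAM primer extension, HpaI cut, CE. Bidirectional fit, DMSO = baseline.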

In test [2] the target is X-box-binding protein 1 (Homo sapiens) (UniProt P17861). Put plainly: ATG_Xbp1_CIS: Attagene CIS-FACTORIAL HepG2 Assay for human X-box Binding Protein 1 (XBP1) (AID 2282972). The settings on record: HepG2 XBP1 cis-element reporter, Attagene multiplex; actives raise or lower the signal. The method, boiled down:
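HepG2, transient MRTU transfection (cis-promoter driven), 24 h compound exposure. Total RNA → oligo(dT) RT → PCR → 6-FAM labeling → HpaI cut → CE. Bidirectional fit vs DMSO.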

Test [3] is described as follows: ATG_M_19_TRANS: Attagene TRANS-FACTORIAL HepG2 Assay for M19 Transcription Factor (Internal Marker) (AID 2282974; active means hit-call score of the fitted dose curve at least 0.9, where 1 is the maximum). To be noted: HepG2 Attagene TRANS-FACTORIAL M19 internal marker reporter. The method, boiled down:
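Using RT-PCR and capillary electrophoresis, reporter mRNA from transiently transfected human HepG2 cells was quantified following 24 h exposure; activity was fitted in the positive direction against DMSO.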

Test [4] is described as follows: ATG_GAL4_TRANS: Attagene TRANS-FACTORIAL HepG2 Assay for GAL4 (Internal Marker) (AID 2282976; active means hit-call score of the fitted dose curve at least 0.9, where 1 is the maximum). To be noted: HepG2 Attagene TRANS GAL4 internal marker reporter. A digest of the protocol: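 HepG2 cells transiently transfected with multiplexed GAL4-UAS reporter constructs were dosed for 24 h. Reporter mRNA was measured by RT-PCR, 6-FAM primer extension, HpaI digestion and capillary electrophoresis, and gain of signal was fitted relative to DMSO.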

Test [5] deals with Glucocorticoid receptor (Homo sapiens) (UniProt P04150). The test is described as follows: ATG_GR_TRANS: Attagene TRANS-FACTORIAL HepG2 Assay for human Glucocorticoid Receptor (GR) (AID 2282978; active means hit-call score of the fitted dose curve at least 0.9, where 1 is the maximum;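 further: activators score as hits since higher reporter transcript over DMSO is fitted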). To be noted: HepG2 Attagene TRANS GR reporter, mRNA transcription. The method, boiled down: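 Exogenous NR-GAL4 fusion activity was assessed through induced GAL4-UAS reporter transcripts in transfected human HepG2 cells, quantified after 24 h by RT-PCR and fluorescent capillary electrophoresis with DMSO as baseline.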

The target in test [6] is Estrogen-related receptor gamma (Homo sapiens) (UniProt P62508). Put plainly: ATG_ERRg_TRANS: Attagene TRANS-FACTORIAL HepG2 Assay for human Estrogen-Related Receptor gamma (ERRg) (AID 2282977; active means hit-call score of the fitted dose curve at least 0.9, where 1 is the maximum;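 further: hits increase reporter signal over DMSO so potencies reflect activators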). The settings on record: HepG2 Attagene TRANS reporter, ERRg transactivation. The method, boiled down: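 HepG2 cells transiently transfected with multiplexed GAL4-UAS reporter units driven by chimeric NR-Gal4 proteins; 24 h exposure. Reporter mRNA quantified by RT-PCR, fluorescent labelling, HpaI digestion and capillary electrophoresis; gain of signal vs DMSO.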

For test [7], the target named is Steroid hormone receptor ERR1 (Homo sapiens) (UniProt P11474). Put plainly: ATG_ERRa_TRANS: Attagene TRANS-FACTORIAL HepG2 Assay for human Estrogen-Related Receptor alpha (ERRa) (AID 2282971; active means hit-call score of the fitted dose curve at least 0.9, where 1 is the maximum). To be noted: HepG2 Attagene TRANS reporter, ERRa transactivation. The method, boiled down: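 HepG2 cells transiently transfected with multiplexed GAL4-UAS reporter units reading chimeric ERRa-Gal4 activity; 24 h compound exposure. Reporter mRNA measured by RT-PCR, 6-FAM labelling, HpaI digest and capillary electrophoresis; gain of signal fitted versus DMSO baseline.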
Steroid hormone receptor ERR1 (Homo sapiens), sequence (P11474 whole entry, looked up, the tested form may be a part): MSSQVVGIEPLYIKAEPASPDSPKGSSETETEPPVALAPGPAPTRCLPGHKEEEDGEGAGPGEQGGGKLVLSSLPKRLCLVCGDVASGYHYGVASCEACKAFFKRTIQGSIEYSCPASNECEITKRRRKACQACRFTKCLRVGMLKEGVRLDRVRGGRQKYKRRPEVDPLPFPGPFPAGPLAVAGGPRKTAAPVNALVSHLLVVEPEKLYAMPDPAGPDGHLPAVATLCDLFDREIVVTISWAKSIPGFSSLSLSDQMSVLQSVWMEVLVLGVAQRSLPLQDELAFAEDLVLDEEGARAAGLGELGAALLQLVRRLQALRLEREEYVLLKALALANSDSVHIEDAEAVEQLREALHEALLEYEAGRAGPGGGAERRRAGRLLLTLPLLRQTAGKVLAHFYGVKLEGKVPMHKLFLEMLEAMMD

X-box-binding protein 1 (Homo sapiens), sequence (P17861 whole entry, looked up): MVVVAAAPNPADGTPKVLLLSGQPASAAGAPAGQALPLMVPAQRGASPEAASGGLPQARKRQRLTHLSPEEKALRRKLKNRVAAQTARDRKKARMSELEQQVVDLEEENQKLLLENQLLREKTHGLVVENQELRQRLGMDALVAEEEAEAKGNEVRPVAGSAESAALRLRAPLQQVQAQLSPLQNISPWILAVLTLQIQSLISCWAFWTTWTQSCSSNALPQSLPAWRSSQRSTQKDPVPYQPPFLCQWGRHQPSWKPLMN
Estrogen-related receptor gamma (Homo sapiens), sequence (P62508 whole entry, looked up, the tested form may be a part): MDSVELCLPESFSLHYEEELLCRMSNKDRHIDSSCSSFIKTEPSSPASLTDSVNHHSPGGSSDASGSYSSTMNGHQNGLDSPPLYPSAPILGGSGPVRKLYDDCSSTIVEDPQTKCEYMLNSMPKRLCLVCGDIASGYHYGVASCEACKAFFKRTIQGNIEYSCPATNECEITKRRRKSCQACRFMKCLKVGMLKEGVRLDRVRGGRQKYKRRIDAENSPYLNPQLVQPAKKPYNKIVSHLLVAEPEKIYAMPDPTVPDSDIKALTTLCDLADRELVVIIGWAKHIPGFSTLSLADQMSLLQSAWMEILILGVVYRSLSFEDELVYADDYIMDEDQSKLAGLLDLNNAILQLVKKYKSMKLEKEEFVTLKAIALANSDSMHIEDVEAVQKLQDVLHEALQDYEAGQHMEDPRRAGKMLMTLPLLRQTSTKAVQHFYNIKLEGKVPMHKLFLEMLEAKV
Glucocorticoid receptor (Homo sapiens), sequence (P04150 whole entry, looked up, the tested form may be a part): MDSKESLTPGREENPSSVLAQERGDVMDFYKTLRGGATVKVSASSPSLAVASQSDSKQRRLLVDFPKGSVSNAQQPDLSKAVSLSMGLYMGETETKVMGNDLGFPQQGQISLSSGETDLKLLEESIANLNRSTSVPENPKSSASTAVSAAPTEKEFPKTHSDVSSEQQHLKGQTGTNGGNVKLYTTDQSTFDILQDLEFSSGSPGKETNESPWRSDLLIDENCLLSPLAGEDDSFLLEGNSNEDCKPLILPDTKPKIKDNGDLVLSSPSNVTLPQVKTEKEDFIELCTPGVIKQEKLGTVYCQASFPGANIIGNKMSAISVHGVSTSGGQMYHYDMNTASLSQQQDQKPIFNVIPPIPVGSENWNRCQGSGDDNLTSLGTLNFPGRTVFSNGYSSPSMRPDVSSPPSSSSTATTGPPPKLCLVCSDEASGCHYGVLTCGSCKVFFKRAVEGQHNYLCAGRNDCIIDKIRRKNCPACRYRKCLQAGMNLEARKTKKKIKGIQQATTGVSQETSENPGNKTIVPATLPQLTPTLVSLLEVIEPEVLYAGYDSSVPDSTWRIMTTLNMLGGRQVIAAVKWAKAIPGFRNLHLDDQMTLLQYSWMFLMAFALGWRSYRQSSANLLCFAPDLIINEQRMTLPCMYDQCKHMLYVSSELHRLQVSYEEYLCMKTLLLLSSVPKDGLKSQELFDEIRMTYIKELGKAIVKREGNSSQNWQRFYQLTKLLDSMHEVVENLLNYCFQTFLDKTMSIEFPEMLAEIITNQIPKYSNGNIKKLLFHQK

Regarding `NC(=S)NNC(N)=S`, the call in test [1], in test [2], in test [3], in test [4] and in test [5] was inactive.

For the compound `CCCCCCCCSCCO`, the compound was classed as inactive in test [1], in test [2] and in test [5].

Take `C[N+](C)(C)CCCCCC[N+](C)(C)C`: the compound was called inactive in test [1], in test [2], in test [3] and in test [4].

Take `CCCCCC(C)=O`: the result in test [1], in test [2], in test [3], in test [4], in test [6] and in test [5] was inactive.

In the case of `CC/C=C\CCOC(=O)CC`, the call in test [1], in test [2] and in test [3] was inactive.

Turning to `CCOC(=O)C(C#N)=C(c1ccccc1)c1ccccc1`, the outcome in test [1] and in test [2] was inactive.

For the compound `CC[N+](C)(CC)CC`, the result in test [1], in test [2], in test [3], in test [4] and in test [5] was inactive.

In the case of `CCCC(C)=O`, the result in test [1] and in test [2] was inactive.

For the compound `CN1C(=O)c2ccccc2C1=O`, the result in test [1], in test [7], in test [2], in test [4], in test [6] and in test [5] was inactive.

For `CCCCCCCCCC(=O)OC`, the outcome in test [1], in test [2] and in test [3] was inactive.

`C=C(C#N)C(=O)OCC`: the compound was called inactive in test [1] and in test [3].

Consider `CCCCCCOCCOCCO`, for which the outcome in test [1], in test [2] and in test [3] was inactive.

In the case of `CS(C)=O`, the compound was classed as inactive in test [1], in test [2], in test [3] and in test [5].

With `O=C1OC2(c3ccccc31)c1ccc(O)c(Br)c1Oc1c2ccc(O)c1Br`, the call in test [1], in test [2] and in test [5] was inactive.

Consider `CC(C)CCCCCCCCCCCCCCC(=O)O`, for which, in test [1], the AC50 is 177 µM (active). Besides, the outcome in test [2] and in test [5] was inactive.

On to `Clc1ccc(C(c2ccccc2Cl)C(Cl)Cl)cc1` (stereo not drawn), for which the compound was called inactive in test [1], in test [2], in test [3], in test [4] and in test [5].

Regarding `CCCCCC(C=O)=Cc1ccccc1`, the outcome in test [1], in test [2], in test [3] and in test [4] was inactive.

Turning to `OCCc1ccccc1`, the compound was classed as inactive in test [1] and in test [2].

As to `CS(=O)(=O)OCCCCOS(C)(=O)=O`, the call in test [1], in test [2] and in test [3] was inactive.

`CCc1cc(Cc2cc(CC)cc(C(C)(C)C)c2O)c(O)c(C(C)(C)C)c1`: the call in test [1], in test [6] and in test [5] was inactive. The AC50 in test [2] was 16.9 µM (active).

As to `CC(C)CC(C)CC(O)CC(C)C` (stereo not drawn), the result in test [1], in test [2], in test [3] and in test [4] was inactive.

As to `CC(C=O)Cc1ccc(C(C)(C)C)cc1` (stereo not drawn), the call in test [1], in test [2] and in test [5] was inactive.

With `CCCCCCC(C)Nc1ccc(Nc2ccccc2)cc1` (stereo not drawn), the outcome in test [1], in test [2] and in test [5] was inactive.

For the compound `C=C(C)C(=O)OCC(CC)(COC(=O)C(=C)C)COC(=O)C(=C)C`, the compound was classed as inactive in test [1], in test [2], in test [3], in test [4] and in test [5].

In the case of `IC(I)I`, the result in test [1], in test [7], in test [3], in test [6] and in test [5] was inactive.

With `O=C(O)c1cccnc1C(=O)O`, the call in test [1], in test [2] and in test [3] was inactive.

As for `C=C1CC[C@H](O)C/C1=C/C=C1\CCC[C@]2(C)[C@@H]([C@H](C)/C=C/[C@H](C)C(C)C)CC[C@@H]12`, the call in test [1], in test [2] and in test [5] was inactive.

For `Cc1c(OCC(F)(F)F)ccnc1CS(=O)c1nc2ccccc2[nH]1` (stereo not drawn), the outcome in test [1], in test [2] and in test [5] was inactive.

As for `COC(C)(C)CCO`, the call in test [1], in test [3], in test [4], in test [6] and in test [5] was inactive.

`C=C(C)C1CC=C(C)C(=O)C1` (stereo not drawn): the call in test [1] and in test [2] was inactive.

Turning to `Cc1ccc(N)c(S(=O)(=O)O)c1`, the call in test [1] and in test [2] was inactive.

For the compound `CCOC(=O)CCc1ccccc1`, the compound was classed as inactive in test [1], in test [2], in test [3] and in test [4].

As for `O=C1OC(=O)c2c(Br)c(Br)c(Br)c(Br)c21`, the call in test [1], in test [2] and in test [4] was inactive.

`COS(=O)(=O)O`: the outcome in test [1], in test [2], in test [3] and in test [4] was inactive.

Regarding `CCOc1ccc(NC(=O)CC(C)O)cc1` (stereo not drawn), the AC50 in test [1] was 0.0975 µM (active). In test [3], the compound was called inactive.

As usually defined, the AC50 is the concentration at which the activity in the assay is half-maximal.
